In the library only some 4.1% were active in any assay of this set; here they are far more common.
BoNT F protease – BoNT/F light chain protease inhibitors, primary screen, biochemical, flow cytometry, MLPCN library; Botulinum neurotoxin type F light chain protease (Clostridium botulinum); Multiplex microsphere protease cleavage assay; inhibition, % at 10 µM; hit rate 0.22% among 360,000; AID 588497, 2011; in the data active = inhibition above about 35%, passing the limit was not always enough; inconclusive = no clear call, values can overlap the other calls; note: plate controls were buffer without enzyme for full effect and enzyme alone for no effect
MazEF act – activators of E. coli MazEF toxin-antitoxin RNase, primary screen, biochemical, fluorescence, uHTS | FAM/BHQ RNA-DNA oligo cleavage fluorescence, 5 h | hit rate 0.32% among 350,000 | Endoribonuclease toxin MazF (Escherichia coli (strain K12)), P0AE70 | AID 504720, 2011 | activation, % at 20 µM; in the data active = activation above about 50%
VHR inh abs – VHR1 phosphatase inhibitors, primary screen, biochemical, absorbance, uHTS. inhibition, % at 13.3 µM. Dual specificity protein phosphatase 3 (Homo sapiens), P51452. hit rate 0.52% among 290,000. recombinant VHR phosphatase, pNPP absorbance; in the data active = inhibition above about 50%
Autofluor counter – flagged as autofluorescent in microsphere protease counterscreen. compound autofluorescence counterscreen, microsphere flow cytometry; hits give high values. fluorescence intensity (no concentration beside the values). hit rate 3.1% among 360,000. AID 624483; in the data active = fluorescence intensity above about 16000; inconclusive = no clear call, values can overlap the other calls
Anthrax LF inh2 – Bacillus anthracis LF protease inhibitors, primary screen, biochemical, multiplex microsphere, MLPCN library. Lethal factor (Bacillus anthracis), P15917. multiplex microsphere protease cleavage assay. inhibition, % at 10 µM. hit rate 0.12% among 360,000. AID 588501, 2011; note: plate controls were buffer without enzyme for full effect and enzyme alone for no effect
BoNT-A LC inh2 – BoNT/A light chain protease inhibitors, primary screen, biochemical, flow cytometry, MLPCN library | AID 588499, 2011 | hit rate 0.17% among 360,000 | multiplex microsphere protease substrate cleavage | inhibition, % at 10 µM | Botulinum neurotoxin type A light chain protease (Clostridium botulinum A str. ATCC 3502); note: plate controls were buffer without enzyme for full effect and enzyme alone for no effect
The depositor's hits bear a star; ? = inconclusive; nt = no result shown. Cut-off read from the data, not from the text of the source, unless noted: active = inhibition above about 30%; inconclusive = no clear call, values can overlap the other calls; inactive = below that.

SMILES	BoNT F protease	MazEF act	VHR inh abs	Autofluor counter	Anthrax LF inh2	BoNT-A LC inh2
Cc1cc(Oc2ccccc2)nc(SCC(=O)Nc2ccc(Cl)cc2Cl)n1	-11	-2	24	18063*	-2	?
O=C(CN1CCOCC1)Nc1ccc(-c2nc3ccccc3[nH]2)cc1	-5	-1	27	23886*	0	-2
CC1=C(C(=O)N(C)C)CC(CC(=O)NCc2cccs2)C(=O)N1Cc1ccc(F)cc1 (stereo not drawn)	-13	nt	nt	7870	-1	-2
CCC(CC)NC(=O)C1CCN(S(=O)(=O)c2cccs2)CC1	0	2	6	23956*	-4	-1
Cc1ccc(C2(CC(=O)O)CCOC(C)(C)C2)cc1 (stereo not drawn)	2	3	22	19797*	1	?
O=C(Nc1ccc2c(c1)OCCO2)c1cnc2n(c1=O)CCS2	-1	2	-23	5621	-2	0
CCC(C)c1ccccc1N1CC(C(=O)N2CCN(S(=O)(=O)c3cccc([N+](=O)[O-])c3)CC2)CC1=O (stereo not drawn)	13	2	nt	4421	-2	4
NC(=O)C1CCN(C(=O)c2ccc3c(=O)n(Cc4ccco4)c(SCC(=O)c4ccccc4)nc3c2)CC1	0	15	14	3250	1	-1
O=c1c2c(nc3c(-c4cccc(Br)c4)c[nH]n13)CCCC2	-6	8	-4	16678*	-4	-2
O=C1CCc2cc(S(=O)(=O)Nc3ccccc3)ccc2N1	4	2	nt	5855	10	0
COc1cccc(NC(=O)CSc2nc3ccccc3c(=O)n2CCCC(=O)N2CCCC2)c1	1	5	29	23337*	-3	?
Cc1ccc(-c2nc3cc(Cl)ccc3o2)cc1	nt	4	15	nt	nt	nt
Cc1cc(C(C#N)c2ccccc2F)n2ncnc2n1 (stereo not drawn)	-3	14	19	3279	-2	0
O=C(CSc1nnc(-c2cnccn2)n1Cc1ccco1)c1ccccc1	-6	9	25	17135*	-4	-2
CC1CCCN(C(=O)C2c3ccccc3C(=O)N3CCc4ccccc4C23)C1 (stereo not drawn)	-5	4	19	23724*	0	-2
Cc1ccc(Cl)cc1NS(=O)(=O)c1ccc2oc(=O)ccc2c1	6	-8	26	4028	4	-2
O=C(CSc1nnc2ccccn12)c1ccc(Cl)cc1	2	0	-5	4107	-6	0
CSC[C@H]1CN(c2ccccc2)C(=O)[C@@H]1CC(=O)Nc1ccc(Br)cc1	-5	5	nt	3710	-2	0
Cc1cc2c(cc1C)NC(CC(=O)NCc1ccccc1)C(=O)N2 (stereo not drawn)	2	10	3	23973*	2	2
Cc1cc(C)nc(N2CCCC(C(=O)Nc3nc4ccc(S(C)(=O)=O)cc4s3)C2)n1 (stereo not drawn)	1	-1	8	22009*	1	2
O=C1CCCCN1CCCC(=O)N1CCCC(Nc2ccccc2)C1 (stereo not drawn)	2	2	27	4355	1	1
CNc1sc(C(=O)c2ccc(F)cc2)c(N)c1-c1nc2ccccc2s1	8	14	16	18218*	21	19
Cn1cccc1/C=C1\CC(C(C)(C)C)C/C(=C\c2cccn2C)C1=O (stereo not drawn)	-4	108*	-24	7066	2	3
CC(C)[C@@H](C(=O)N[C@@H](Cc1ccccc1)C(=O)O)N1C(=O)N2CCc3c([nH]c4ccccc34)[C@@]2(C)C1=O	3	6	25	5201	-6	0
CCN(CC)S(=O)(=O)c1ccc(N2CCOCC2)c(NC(=O)COc2ccc(C#N)cc2)c1	-6	6	25	3834	3	2
Cc1ccc(-n2c(Cc3ccccc3)nnc2SCC(=O)NNC(=O)Cc2ccccc2)cc1	-3	2	18	16282*	-3	0
CCn1c(SCC(=O)OC)nnc1-c1c[nH]c2ccccc12	-2	10	29	5256	-2	0
CCN(CC)c1c2c(c(C#N)c3nc4ccccc4n13)CCC2	-1	27	27	16264*	-3	-1
COCCn1c(N)c(C(=O)OCc2ccccc2)c2nc3ccccc3nc21	-2	8	0	20725*	2	-1

High-throughput results as filed in PubChem BioAssay.
